From PubChem BioAssay
The source made the active and inactive calls.

Tests used:
[1] = E. coli DRC41 culture turbidity changes, primary screen, E. coli filamentation inducer project, strain DRC41, OD650, 48 h (AID 1152);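 also: E. coli MC1000 strain DRC41 lacking acrAB efflux pump and sulA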; details: E. coli DRC41 (acrAB sulA), higher = more signal, called active from +8 up or from −8 down
[2] = small-molecule binders of probe aLefty1, primary screen, biochemical, small-molecule microarray, 635/667 nm fluorescence (AID 1153); details: higher = more signal;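 also: score merges spot fluorescence with signal-to-noise ratio from the scanned slide images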
[3] = PSAC antagonists in infected red cells, primary screen, cell-based, P. falciparum Indochina, OD700, 1 h (AID 1154); details: P. falciparum Indochina infected RBC osmotic lysis, higher = more signal, called active from +8 up or from −8 down
[4] = PSAC antagonists in infected red cells, primary screen, cell-based, P. falciparum Indochina, OD700, 2 h (AID 1155);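 also: lysis reports solute entry through the parasite surface anion channel PSAC; channel blockers reduce lysis of infected cells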; details: P. falciparum Indochina infected erythrocytes, osmotic lysis OD700; higher = more signal, called active from +8 up or from −8 down
[5] = osmotic lysis modulators in infected erythrocytes, primary screen, PSAC antagonist project, cell-based, P. falciparum Indochina, OD700, 3 h (AID 1156); details: higher = more signal, called active from +8 up or from −8 down
[6] = PSAC antagonists in infected red cells, primary screen, cell-based, P. falciparum Indochina, OD700, 18 h (AID 1157); details: P. falciparum Indochina infected erythrocytes, osmotic lysis OD700, 18 h; higher = more signal, called active from +8 up or from −8 down
[7] = modulators of S6 phosphorylation in cells, primary screen, cell-based, A549, cytoblot, luminescence, serum-stimulated (AID 1158); details: A549 phospho-S6 cytoblot, 5 h, higher = more signal;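 also: serum-stimulated A549 lung adenocarcinoma cells; signal is phosphorylated S6 detected by cytoblot immunostaining with HRP secondary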
[8] = target: NADPH oxidase 2 (Homo sapiens) (UniProt P04839); assay: NOX2-dependent H2O2 signal modulators, primary screen, NOX inhibitor project, cell-based, HEK293-NOX2, PMA-stimulated, Amplex Red fluorescence (AID 1159); details: 45 min, higher = more signal, called active from +8 up or from −8 down; also: test concentration not given here
[9] = target: NADPH oxidase 4 (Homo sapiens) (UniProt Q9NPH5); assay: NOX4-dependent H2O2 signal modulators, primary screen, NOX inhibitor project, cell-based, HEK293-NOX4, tetracycline-induced, Amplex Red fluorescence (AID 1160); details: 45 min, higher = more signal, called active from +8 up or from −8 down
[10] = target: NADPH oxidase 5 (Homo sapiens) (UniProt Q96PH1); assay: NOX5-dependent H2O2 signal modulators, primary screen, NOX inhibitor project, cell-based, HEK293-NOX5, Amplex Red fluorescence (AID 1161); details: HEK293-NOX5, ionomycin, 45 min, higher = more signal
[11] = A549 cell viability effects, profiling panel, calcein-AM fluorescence, 48 h, basal (AID 1162); details: higher = more signal; also: test concentration not given here
[12] = adipocyte viability effects, profiling panel, cell-based, 3T3-L1 adipocytes, calcein-AM fluorescence, 48 h, basal (AID 1163); details: 3T3-L1 adipocytes viability, higher = more signal; also: test concentration not given here
[13] = HepG2 cell viability effects, profiling panel, calcein-AM fluorescence, 48 h, basal (AID 1164); details: higher = more signal; also: test concentration not given here
[14] = MM1S cell viability effects, profiling panel, calcein-AM fluorescence, 48 h, basal (AID 1165); details: higher = more signal;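 also: viability of MM1S multiple myeloma cells under basal unstimulated conditions; test concentration not given here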
[15] = basal RPMI8226 viability, no added stimulus, profiling panel, cell-based, calcein-AM fluorescence, 48 h, PK04 Diversity Set (AID 1166); details: RPMI8226 myeloma viability, higher = more signal;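 also: cells grown under basal conditions without added stimulus; test concentration not given here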
[16] = basal HepG2 mitochondrial membrane potential changes, profiling panel, cell-based, JC-1 fluorescence, 24 h, 100 nL compound (AID 1167); details: higher = more signal; also: test concentration not given here
[17] = basal 3T3-L1 adipocyte mitochondrial potential changes, profiling panel, cell-based, JC-1 fluorescence, 3T3-L1 adipocytes, 24 h, 100 nL compound (AID 1168); details: JC-1 mitochondrial fluorescence, higher = more signal, called active from +8 up or from −8 down; also: test concentration not given here
[18] = basal RPMI8226 mitochondrial membrane potential changes, profiling panel, cell-based, JC-1 fluorescence, 24 h, 100 nL compound (AID 1169); details: RPMI8226 myeloma, JC-1 mitochondrial potential fluorescence, higher = more signal; also: test concentration not given here
[19] = basal MM1S mitochondrial membrane potential changes, profiling panel, cell-based, JC-1 fluorescence, 24 h, 100 nL compound (AID 1170); details: higher = more signal; also: test concentration not given here
[20] = A549 lung cancer cell viability effects, profiling panel, resazurin fluorescence, 24 h, PK04 Diversity Set (AID 1171); details: higher = more signal, called active from +8 up or from −8 down; also: test concentration not given here

NADPH oxidase 5 (Homo sapiens), sequence (Q96PH1 whole entry, looked up): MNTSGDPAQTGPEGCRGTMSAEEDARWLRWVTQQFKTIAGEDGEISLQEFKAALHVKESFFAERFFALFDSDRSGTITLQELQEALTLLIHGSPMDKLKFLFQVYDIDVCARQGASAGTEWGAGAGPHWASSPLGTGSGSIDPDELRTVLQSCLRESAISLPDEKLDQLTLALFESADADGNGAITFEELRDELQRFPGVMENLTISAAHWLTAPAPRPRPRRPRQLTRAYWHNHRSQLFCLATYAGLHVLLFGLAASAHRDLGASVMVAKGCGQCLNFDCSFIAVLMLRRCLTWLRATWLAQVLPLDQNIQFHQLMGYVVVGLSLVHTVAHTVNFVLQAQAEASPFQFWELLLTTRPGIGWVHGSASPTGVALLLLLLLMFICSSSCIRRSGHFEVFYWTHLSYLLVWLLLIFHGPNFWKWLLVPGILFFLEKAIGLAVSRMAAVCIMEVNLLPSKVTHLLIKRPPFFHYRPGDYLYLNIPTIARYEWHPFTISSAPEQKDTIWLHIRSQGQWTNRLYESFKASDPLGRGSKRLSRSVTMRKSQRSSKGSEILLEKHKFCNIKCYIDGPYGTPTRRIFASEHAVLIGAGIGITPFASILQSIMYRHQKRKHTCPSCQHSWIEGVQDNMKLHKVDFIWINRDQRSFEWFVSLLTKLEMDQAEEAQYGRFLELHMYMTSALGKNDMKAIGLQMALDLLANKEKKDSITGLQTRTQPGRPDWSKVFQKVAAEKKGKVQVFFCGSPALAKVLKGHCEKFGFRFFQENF
NADPH oxidase 2 (Homo sapiens), sequence (P04839 whole entry, looked up): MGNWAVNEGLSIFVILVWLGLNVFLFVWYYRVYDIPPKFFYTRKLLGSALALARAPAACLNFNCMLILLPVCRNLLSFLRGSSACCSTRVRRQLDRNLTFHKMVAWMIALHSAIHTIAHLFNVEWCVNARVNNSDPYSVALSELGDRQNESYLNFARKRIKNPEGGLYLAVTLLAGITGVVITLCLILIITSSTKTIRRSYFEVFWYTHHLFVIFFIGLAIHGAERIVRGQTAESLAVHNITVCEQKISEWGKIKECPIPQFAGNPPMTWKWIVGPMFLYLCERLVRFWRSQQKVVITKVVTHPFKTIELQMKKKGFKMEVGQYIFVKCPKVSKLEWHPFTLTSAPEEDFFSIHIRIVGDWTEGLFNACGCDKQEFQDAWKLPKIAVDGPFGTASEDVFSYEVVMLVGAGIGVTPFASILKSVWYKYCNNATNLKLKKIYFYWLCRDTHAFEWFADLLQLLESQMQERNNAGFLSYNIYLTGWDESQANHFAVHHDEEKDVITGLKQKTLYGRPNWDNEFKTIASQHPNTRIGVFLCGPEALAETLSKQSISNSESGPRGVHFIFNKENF
NADPH oxidase 4 (Homo sapiens), sequence (Q9NPH5 whole entry, looked up): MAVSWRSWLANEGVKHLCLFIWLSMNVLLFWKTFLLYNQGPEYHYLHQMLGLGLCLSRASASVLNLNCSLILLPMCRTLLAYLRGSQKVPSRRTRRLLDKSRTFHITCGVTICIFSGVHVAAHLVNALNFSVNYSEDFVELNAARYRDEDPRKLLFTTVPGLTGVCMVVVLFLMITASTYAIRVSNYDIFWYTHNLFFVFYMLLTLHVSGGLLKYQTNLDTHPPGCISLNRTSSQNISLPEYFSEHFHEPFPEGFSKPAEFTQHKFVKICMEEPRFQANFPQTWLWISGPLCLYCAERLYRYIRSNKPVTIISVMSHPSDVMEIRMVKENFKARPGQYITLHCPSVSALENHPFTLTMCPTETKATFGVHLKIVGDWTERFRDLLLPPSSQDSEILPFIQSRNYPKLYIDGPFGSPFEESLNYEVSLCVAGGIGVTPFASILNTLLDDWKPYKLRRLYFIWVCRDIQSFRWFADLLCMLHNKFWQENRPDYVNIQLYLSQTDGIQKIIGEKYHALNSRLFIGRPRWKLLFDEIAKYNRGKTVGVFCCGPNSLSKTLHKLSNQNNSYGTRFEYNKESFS

SMILES	z-score [1]	composite z-score [2]	z-score [3]	z-score [4]	z-score [5]	z-score [6]	z-score [7]	z-score [8]	z-score [9]	z-score [10]	z-score [11]	z-score [12]	z-score [13]	z-score [14]	z-score [15]	z-score [16]	z-score [17]	z-score [18]	z-score [19]	z-score [20]
CO[C@@H]1COC(=O)CC=C[C@@H](C)[C@@H]2C=C[C@H](O)[C@@H](COC(=O)[C@H](C)NC(=O)CC=C[C@H]1C)O2	0.457 (inactive)	-0.626	-0.761 (inactive)	-1.27 (inactive)	0.564 (inactive)	-2.4 (inactive)	-0.309	-0.573 (inactive)	0.165 (inactive)	0.605	0.495	0.29	-0.857	0.23	0.706	-0.086	-1.62 (inactive)	0.583	-0.385	0.612 (inactive)
CS(=O)(=O)CCOC(=O)C1=CC(CCCO)=CC(c2cccs2)N(Cc2cccc(OC(F)(F)F)c2)C=C1C(=O)OCCS(C)(=O)=O (stereo not given)	-0.697 (inactive)	0.217	6.83 (inactive)	1.56 (inactive)	0.813 (inactive)	0.969 (inactive)	-0.0175	-0.895 (inactive)	-1.15 (inactive)	-2.09	0.0985	0.783	0.464	-3.28	-3.74	0.423	-0.268 (inactive)	-0.662	-1	-0.284 (inactive)
COC(=O)C1(C)C=C2C(=C(c3ccccc3)C(=O)C2C)CN1 (stereo not given)	-1.47 (inactive)	0.22	0.585 (inactive)	0.196 (inactive)	0.745 (inactive)	0.543 (inactive)	-0.387	0.512 (inactive)	-2.49 (inactive)	-2.34	-1.3	-0.492	-1.26	-0.671	-1.49	-1.68	-2.71 (inactive)	0.2	-0.933	-0.72 (inactive)
COCCCNC(=O)[C@]1(Cc2ccccc2)N=C(c2ccc(OCCCO)cc2)O[C@@H]1c1ccccc1	-1.43 (inactive)	0.301	26.9 (active)	18.6 (active)	0.972 (inactive)	2.34 (inactive)	-0.612	-1.04 (inactive)	0.654 (inactive)	1.1	-0.2	0.346	0.0484	-2.27	-0.701	-0.175	0.492 (inactive)	-0.286	-0.498	2.67 (inactive)
CC(CCN1CCc2nc(-c3ccccc3)c(-c3ccccc3)cc2C1)=NO[C@H](C)c1cn([C@@H]2COC[C@H]2O)nn1	0.548 (inactive)	0.0026	4.09 (inactive)	0.722 (inactive)	1.56 (inactive)	0.391 (inactive)	0.387	-2.96 (inactive)	0.289 (inactive)	-0.331	1.9	0.183	1.2	0.259	-0.283	1.34	-0.673 (inactive)	-0.291	-0.381	-0.579 (inactive)
O=C1C[C@]2(c3ccc([N+](=O)[O-])cc3)C(=O)N(CCN3CCOCC3)c3cc(CO)ccc3[C@H]2N1CC12CC3CC(CC(C3)C1)C2	0.319 (inactive)	0.056	1.4 (inactive)	-0.103 (inactive)	1.68 (inactive)	0.45 (inactive)	0.349	0.194 (inactive)	-1.09 (inactive)	-2.03	-0.677	0.15	-0.227	-0.208	-1.96	-0.141	0.0692 (inactive)	-0.043	0.0356	0.723 (inactive)
CC(C)=NOCc1cccc(-c2cc(-c3ccccc3)no2)c1	-1.79 (inactive)	0.194	0.648 (inactive)	-0.166 (inactive)	-0.532 (inactive)	-0.388 (inactive)	-0.947	1.21 (inactive)	0.439 (inactive)	-0.0547	-0.398	0.0768	0.0628	-1.06	-0.375	-0.499	-0.302 (inactive)	-0.112	0.354	-0.798 (inactive)
COc1ccc(O[C@H]2C=C[C@@H](c3ccccc3)O[C@@H]2CON=C[C@@H](C)[C@H](OCc2ccccc2)C(C)C)cc1	0.302 (inactive)	-0.246	2.08 (inactive)	0.98 (inactive)	0.422 (inactive)	0.319 (inactive)	0.831	-0.734 (inactive)	0.877 (inactive)	-0.165	0.688	-0.106	1.7	0.553	-0.903	0.46	0.732 (inactive)	-0.0803	-0.486	-0.463 (inactive)
CCOC(=O)[C@H](Cc1ccccc1)NC(=O)CCC1CC(OC(=O)NCc2ccc3c(c2)OCO3)CC2(CCCC(COC(=O)NCc3cccc(C(F)(F)F)c3)O2)O1 (stereo not given in full)	-0.667 (inactive)	0.138	-0.272 (inactive)	-1.05 (inactive)	-0.106 (inactive)	-1.37 (inactive)	2.74	-0.661 (inactive)	-1.35 (inactive)	-0.999	0.46	1.24	-0.526	0.706	-2.18	2.06	-0.56 (inactive)	0.918	-0.622	-0.0224 (inactive)
C=CC[C@@H]1C=C[C@H](ON=C2c3cc(OC)ccc3O[C@H](c3cccc(OC)c3)[C@H]2O)[C@@H](CO)O1	0.97 (inactive)	-0.0011	2.12 (inactive)	0.637 (inactive)	0.562 (inactive)	0.49 (inactive)	-0.171	-0.334 (inactive)	0.593 (inactive)	0.021	0.27	-0.855	0.925	0.334	-0.0859	-1.45	0.704 (inactive)	-0.148	-1.12	-1.25 (inactive)
CCOC(=O)C[C@H]1[C@H](OC(=O)c2cc3ccccc3oc2=O)[C@@H](NC(=O)c2ccc3ccccc3n2)c2cc(OCCCO)ccc2N1C(=O)c1ccccc1	0.571 (inactive)	0.0793	1.31 (inactive)	-0.639 (inactive)	0.628 (inactive)	-1.83 (inactive)	0.63	-0.253 (inactive)	-0.654 (inactive)	0.86	0.321	2.22	0.11	0.204	-0.785	-0.187	-0.408 (inactive)	-0.264	-0.0996	-0.881 (inactive)
C=CCOC(=O)[C@H]1[C@@H]2C(=O)O[C@@H](c3ccccc3)[C@@H](c3ccccc3)N2[C@@H](c2ccc(OCCOC(=O)[C@H]3C[C@H]4C(=O)N[C@@H](Cc5ccccc5)C(=O)N4[C@H]3c3ccc(O)cc3)cc2)[C@]12C(=O)Nc1ccccc12	0.561 (inactive)	-0.263	2.5 (inactive)	1.2 (inactive)	-4 (inactive)	0.988 (inactive)	0.338	1.83 (inactive)	0.898 (inactive)	1.44	-0.794	0.689	0.642	0.0505	-0.216	-1.47	0.0241 (inactive)	-0.287	-0.718	1.7 (inactive)
C=COC[C@H]1CN2[C@@H](CC[C@@H](C)[C@@H]2c2ccc(Br)cc2)C(=O)O1	-1.63 (inactive)	0.0402	-0.591 (inactive)	-2.06 (inactive)	-0.655 (inactive)	-1.99 (inactive)	1.54	-0.427 (inactive)	0.102 (inactive)	0.574	0.197	0.34	1.3	0.48	-0.228	0.244	1.39 (inactive)	-0.56	0.252	-0.0242 (inactive)
CN1C(=O)[C@@]2(CCC(=O)OC(C)(C)C)N=C(c3ccc(OCCCO)cc3)O[C@H]2c2ccccc21	1.02 (inactive)	0.0959	30.8 (active)	26.6 (active)	1.7 (inactive)	1.11 (inactive)	1.09	-2.05 (inactive)	0.112 (inactive)	-1.43	0.575	1.36	-0.614	-1.85	-3.45	0.543	-0.207 (inactive)	-1.18	-0.696	-0.54 (inactive)
CC(=O)OC[C@H]1O[C@H](CCON=C(C)CCN2CCc3nc(-c4ccccc4)c(-c4ccccc4)cc3C2)C=C[C@@H]1OC(C)=O	-0.132 (inactive)	0.0446	2.65 (inactive)	0.452 (inactive)	0.676 (inactive)	0.148 (inactive)	-0.166	-2.87 (inactive)	-0.455 (inactive)	-2.78	0.396	0.235	0.2	-2.16	0.091	-0.273	-1.4 (inactive)	0.168	-0.594	0.783 (inactive)
CCOC(=O)CCN1C(=O)[C@H]2[C@H]3[C@H](O)[C@H](O)CC(=O)[C@H]3CC[C@H]2C1=O	-1.98 (inactive)	-0.0984	-0.062 (inactive)	-0.426 (inactive)	-0.451 (inactive)	-1.42 (inactive)	1.11	-0.513 (inactive)	0.947 (inactive)	-0.00675	-0.439	1.43	0.0368	-0.904	-0.122	-0.103	-0.237 (inactive)	0.0295	-1.28	-0.125 (inactive)
COc1ccc(O[C@H]2C=C[C@@H](c3ccccc3)O[C@@H]2COC(=O)CCC(C)=NO[C@@H](C)c2cc(-c3c(C)cc(C)cc3C)no2)cc1	0.409 (inactive)	-0.378	0.595 (inactive)	0.322 (inactive)	0.488 (inactive)	0.245 (inactive)	-0.0348	1.18 (inactive)	-0.00862 (inactive)	-1.09	-0.845	0.0504	0.033	0.0731	-0.644	0.48	-1.34 (inactive)	0.129	-0.424	1.8 (inactive)
CCOC(=O)CCN1C(=O)[C@H]2[C@H]3[C@H](O)[C@H](O)CC(=NOC[C@@H](O)COCc4ccco4)[C@H]3CC[C@H]2C1=O	-0.923 (inactive)	-0.101	0.73 (inactive)	-1.31 (inactive)	0.318 (inactive)	-2.76 (inactive)	0.141	-0.343 (inactive)	0.0781 (inactive)	-0.498	-1.43	0.8	-0.524	-2.09	-2.29	-0.803	-0.433 (inactive)	-0.126	-0.612	-0.383 (inactive)
